JMJD2A Tudor = inhibitors of human JMJD2A Tudor domain; O75164; AlphaScreen JMJD2A-Tudor / H3K4me3 peptide binding; Potency, µM (top dose mostly 114 µM), without a hit: at the top dose activity change, negative = inhibition, hits mostly inhibitors; hit rate 4.4% among 390,000; AID 504339; also: potency is read from the fitted curve at half-maximal effect; % is scaled to controls: 0 for no effect and ±100 for the full control effect; nearly all actives have a fitted effect of over 50% in size
HP1b chromo inh = HP1-beta chromodomain-methylated histone interaction inhibition; AlphaScreen HP1-beta / biotin-H3K9me3 peptide binding; AID 540317; Potency, µM (titrated, usually from 114 µM), inactives show top-dose activity change, negative = inhibition, most hits filed as inhibitors; P83916; hit rate 0.56% among 390,000; also: potency is read from the fitted curve at half-maximal effect; nearly all actives have a fitted effect of over 70% in size
Target sequence (P83916 whole entry, looked up): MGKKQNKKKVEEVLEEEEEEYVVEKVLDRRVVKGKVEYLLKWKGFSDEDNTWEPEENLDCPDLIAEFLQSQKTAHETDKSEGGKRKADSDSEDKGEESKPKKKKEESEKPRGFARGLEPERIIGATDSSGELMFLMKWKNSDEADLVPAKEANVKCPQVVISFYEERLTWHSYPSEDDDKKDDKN
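HP1-beta protein (50 nM final) preincubated 30 min at room temperature with biotinylated H3(1-18)K9me3 peptide (50 nM) in PBS pH 7.4, 0.01% Tween-20, then compound added for 30 min. AlphaScreen streptavidin donor/nickel chelate acceptor beads (10 ug/mL final), 30 min dark, luminescence read.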
BAZ2B inh = blocks human BAZ2B; Q9UIF8; AlphaScreen BAZ2B-H3K14Ac peptide displacement; Potency, µM (series often up to 114 µM), inactives show at the top dose activity change, negative = inhibition, usual class: inhibitors; hit rate 4.4% among 360,000; AID 504333; also: potency is read from the fitted curve at half-maximal effect; % is scaled to controls: 0 for no effect and ±100 for the full control effect; nearly all actives have a fitted effect of over 60% in size
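AlphaScreen luminescence quantifies BAZ2B engagement of H3K14Ac peptide; the protein and biotinylated peptide are both at 50 nM final, buffer PBS pH 7.4 with 0.01% Tween-20, all steps at room temperature.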
PI5P4Ka inh = inhibitors of human PI5P4K alpha; hit rate 1.2% among 330,000; max response, %; P48426; PI5P4Kalpha enzyme, ADP-Glo luminescence, 60 min; active compounds read low; active = max response of -50% or lower; inconclusive = between -30% and -50%; inactive = -30% or higher; also: value at the top dose of about 77 µM; % is scaled to controls: 0 for no effect and ±100 for the full control effect
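Single end-point luminescence (ADP-Glo) quantified ADP from PI5P4Kalpha turnover; ATP 5 microM final, 1 h at RT, 0.1% CHAPS and 0.28 mM EGTA in HEPES pH 7.4.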
PLK1 PBD inh = PLK1 (human) polo-box domain binding inhibition; P53350; Plk1 PBD binding of FITC phosphopeptide, fluorescence polarization; Potency, µM, inactives show max response, negative = inhibition, most hits filed as inhibitors; hit rate 2.8% among 360,000; also: potency is read from the fitted curve at half-maximal effect; series mostly up to about 57 µM; % is scaled to controls: 0 for no effect and ±100 for the full control effect; nearly all actives have a fitted effect of over 65% in size
G9a block = inhibitors of human histone lysine methyltransferase G9a. hit rate 8.8% among 350,000. G9a H3K9 monomethylation, AlphaScreen, 2 h. Potency, µM (top dose mostly 102 µM), without a hit: at the top dose activity, negative = inhibition, most hits filed as inhibitors. Q96KQ7; also: potency is read from the fitted curve at half-maximal effect; % is scaled to controls: 0 for no effect and ±100 for the full control effect; nearly all actives have a fitted effect of over 75% in size
Target sequence (Q96KQ7 913-1193 limits assumed): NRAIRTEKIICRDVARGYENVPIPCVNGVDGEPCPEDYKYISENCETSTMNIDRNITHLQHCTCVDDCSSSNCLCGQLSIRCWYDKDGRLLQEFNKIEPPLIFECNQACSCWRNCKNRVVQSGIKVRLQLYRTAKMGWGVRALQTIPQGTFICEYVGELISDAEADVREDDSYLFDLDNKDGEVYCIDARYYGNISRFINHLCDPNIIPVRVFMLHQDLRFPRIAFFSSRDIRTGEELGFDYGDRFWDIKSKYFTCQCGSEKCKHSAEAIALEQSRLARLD
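G9a (20 nM) preincubated 15 min RT with compounds, then 500 nM biotinylated H3K9 peptide and 20 uM SAM added; 2 h RT reaction. Monomethyl-H3K9 product detected by AlphaScreen with anti-H3K9me1 antibody, streptavidin donor and anti-rabbit IgG acceptor beads.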
Numbers without * were called inactive; ? = inconclusive; . = no result shown; ! = not active in a repeat; [ ] = dose if it differs, or a comment. Most compounds without a hit are left out; they make up all but 12% or so of the library. Unless noted, calls follow the shape of the dose curve; as a rule, active = well fitted curve in the direction sought with a large enough effect; inconclusive = small, poorly fitted or top-dose-only effect, or another doubt; inactive = no such curve, though single readings can be large; an effect the other way counts as inactive or inconclusive.

SMILES	JMJD2A Tudor	HP1b chromo inh	BAZ2B inh	PI5P4Ka inh	PLK1 PBD inh	G9a block
COc1ccc(N2CC(C(=O)N/N=C/c3ccc([N+](=O)[O-])cc3)CC2=O)cc1 (stereo not drawn)	-14.9%	19.9%	-16.5%	3.5	-2.8%	17.1%
COc1cccc(C2NC(=O)c3n[nH]c(-c4cccs4)c32)c1 (stereo not drawn)	-6.7%	22.0%	.	.	.	7.7%[59 µM]
COc1ccc(N2CCN(C(=O)c3cc4c(-c5cccc(OC)c5)nn(C)c4s3)CC2)cc1	39.8µM*	?	25.1µM*	8.1	26.7µM*	?
N#CCN1C(=O)C2CCCN2c2ccc(S(=O)(=O)N3CCOCC3)cc21 (stereo not drawn)	-9.7%	31.8%	-26.6%	-3.2	-1.7%	20µM*
N/C(=C\C(=O)c1cc(Cl)ccc1O)C(Cl)(Cl)Cl	-27.2%[11.4 µM]	?	-33.2%	0.9	6.7µM*	?
OC(C#CCN1CCCC1)c1ccccc1 (stereo not drawn)	-11.0%	18.7%	-32.7%	.	3.2%	44.7µM*
N#Cc1nc(Nc2ccc(Br)cc2)nc(NC2CCCC2)n1	-14.4%	.	.	.	.	.
CCOc1ccc(NCc2cc3cc(OC)ccc3[nH]c2=O)cc1	?	-4.1%	-27.3%	-3.7	5.1%	?
c1ccc2cc(CNCc3cccc4ccccc34)ccc2c1	23.3%	111.4%	20.2%	15.7	2.9%	66.7%[59 µM]
O=C(COC(=O)CCCc1nc2ccccc2s1)NC(=O)NCc1ccco1	?	3.9%	56.2µM*	-13.4	-7.3%	?
CCCn1nnnc1SCC(=O)NCc1cccs1	1.7%	31.1%	13.4%	2.3	-6.5%	-3.0%
Fc1ccc(Nc2nc3ccccc3c3nncn23)c(Cl)c1	3.4%	24.8%	-12.5%	.	.	4.6%[59 µM]
Cc1nnc(NC(=O)c2ccc3ccccc3c2)o1	50.1µM*	30.6%	28.2µM*	0.6	-2.7%	6.8%[59 µM]
COc1cccc2cc(-c3nc4ccccc4o3)c(=O)oc12	-9.0%[11.4 µM]	15.0%	-12.3%	14.6	?	-28.8%
CCCCNC(=O)CN1CCN(c2ncc(NC(=O)c3ccc(Cl)cc3)cc2C(=O)O)CC1	79.4µM*	-31.0%	50.1µM*	.	.	?
Cn1cc(-c2nc3cnc(Oc4ccccc4)nc3n(C3CC3)c2=O)c2ccccc21	.	.	.	.	.	4.4%[0.501 µM]
O=C(CN1CCC(NC(=O)C2CCCCC2)CC1)Nc1ccccc1	0.891µM*	-26.9%[57 µM]	.	2.1	?	.
CCc1cc(=O)oc2cc(C)cc(OC(C)C(=O)NCCCn3ccnc3)c12 (stereo not drawn)	-28.2%	-3.6%	-9.0%	-10.8	?	-10.0%
Cc1onc(-c2ccccc2Cl)c1C(=O)N1CC(C)OC(C)C1 (stereo not drawn)	?	-18.1%	1.2%	.	29.9µM*	-5.5%[12.7 µM]
O=C(NCc1ccccc1)c1ccc(NC(=O)C2CCCCC2)cc1	-6.8%	39.7%	.	-0.2	-1.2%	.
CCOC(=O)c1sc2nc(C)cc(C)c2c1N	-9.9%	36.6%	8.0%	0.1	-10.2%	-30.4%[59 µM]
Cc1ccc(C)c(CN2CCCN(CC(=O)Nc3ccc(C)c(C)c3)S2(=O)=O)c1	1.4%	33.7%	-16.2%	.	.	2.1%[59 µM]
CCOC(=O)c1csc(NC(=O)CSc2nnc(C3CC3)n2C)n1	?	-3.5%	-9.2%	-15.4	26.7µM*	25.6%[59 µM]
CCCSc1cc(N2CCCC2)nc(-c2ccccc2)n1	121.0%	144.6%	26.1%	20.0	-2.7%	95.1%
COc1cccc(OC)c1NC(=O)Cn1nc(C)c2ccccc2c1=O	?	-5.3%	4.4%	-9.5	29.9µM*	.
SMILES	JMJD2A Tudor	HP1b chromo inh	BAZ2B inh	PI5P4Ka inh	PLK1 PBD inh	G9a block
O=S(=O)(Nc1cc(C(F)(F)F)ccc1N1CCOCC1)c1ccccc1	-1.0%	55.1%	1.4%	8.3	5.1%	2.6%
CCOc1cc(/C=C2/C(=N)N3C(=NC2=O)SN=C3S(=O)(=O)CC)ccc1OC(=O)c1ccco1	?	-14.3%[57 µM]	-33.6%	?	26.7µM*	39.8µM*
CCOC(=O)c1c(C)[nH]c(C)c1C(=O)COC(=O)CCOc1ccccc1OC	79.4µM*	-23.2%	-32.2%	4.4	?	?
CCCn1c(N)c(C(=O)CSc2nnc(C3CC3)n2C2CC2)c(=O)[nH]c1=O	?	14.1%	.	4.3	-1.9%	.
CC1(C)Cc2c(sc(NC(=O)C(=O)NCCCN3CCOCC3)c2C#N)CO1	2.3%	22.3%	-19.6%	4.3	11.9µM*	22.4µM*
CCOC(=O)c1cccc(NC(=O)c2c(NCc3ccccc3)[nH]c(=O)[nH]c2=O)c1	-18.8%	16.5%	.	-6.0	?	.
CCN1CCN(C(=O)c2ccc3c(c2)N(Cc2cccc(F)c2)C(=O)c2ccccc2S3)CC1	79.4µM*	17.3%	-17.8%	.	.	?
Cc1nn(-c2ccccc2)c(N)c1Sc1ccc([N+](=O)[O-])cc1	?	?	-12.5%	-16.5	11.9µM*	10µM*
COc1ccccc1NC(=O)c1c(NC(=O)CCC(=O)O)sc2c1CCCCC2	-17.9%	21.2%	-16.0%	0.8	-24.8%	-48.0%
Cn1cncc1C#Cc1ccc2cc(CCO)oc(=O)c2c1	-28.1%	41.4%	56.2µM*	1.4	-11.0%	1.1%[0.501 µM]
O=C(C[n+]1cccc(C(=O)N/N=C/c2ccc(Br)cc2)c1)c1ccccc1	?	26.7%	-9.0%	-24.5	-3.4%	1.41µM*
CC(=O)Nc1nc(C)cs1	-9.6%	29.0%	-14.3%	0.5	6.6%	7.0%
O=C(O)c1ccccc1-c1nc2cc(Cl)ccc2c(=O)n1O	-9.7%	4.4%	79.4µM*	3.8	-12.3%	1.6%
O=C1c2cc(Cl)ccc2-c2c(O)cc(Cl)cc21	?	-16.8%[57 µM]	.	?	-4.2%	.
N#CCCN(C(=S)NC(=O)c1ccco1)c1ccccc1F	-33.4%	-19.8%	-24.4%	3.5	29.9µM*	25.1µM*
O=C(OCc1nc2ccccc2[n+]([O-])c1C(=O)c1ccccc1)c1cccs1	79.4µM*	-18.4%	?	-1.9	3.0%	?
COC(=O)c1[nH]c(C)c(/C(O)=C2\C(=O)C(=O)N(CCN(C)C)C2c2cccs2)c1C (stereo not drawn)	-15.0%	33.0%	2.7%	.	-1.1%	-16.7%
CCOC(=O)c1c(NC(=O)COc2cccc(C)c2C)sc2c1CCCCC2	-11.4%	-10.6%	1.6%	.	.	11.2µM*
CN1CCN(C(=S)c2cn(Cc3ccccc3)c3ccccc23)CC1	?	7.0%	?	-0.9	3.4%	44.7µM*
COc1cccc(NC(=O)Nc2cccs2)c1	-18.4%	10.4%	7.9%	-27.9	-17.4%	10µM*
Cc1ccc(S(=O)(=O)c2ccc(NN)cc2)cc1	-34.0%	-21.4%	-22.0%	-9.4	?	8.91µM*

Screening results (PubChem)
